Source: PMC5540273 (PLoS ONE, 2017)

system: TYK2(JH1domain-catalytic); details: concentration: 1 μM, replicates: in singlicate; n = 1
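Also: KINOMEscan kinase panel screen.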

With COC(=O)Nc1nc2cc(Oc3ccc(NC(=O)Nc4cc(F)ccc4F)cc3)ccc2[nH]1.Cl [GW701424] as the compound, how does the “%Inh” value read?
Its value is 30%.

How did the “%Inh” value turn out when O=c1cc(N2CCOCC2)nc2n(Cc3cccc(Cl)c3Cl)c(C3CC3)nn12 [GSK2358994] was run?
Its value is 11%.

Which “%Inh” value does the source give for Nc1nccc(-c2c(-c3ccc(F)cc3)ncn2C2CCN(CC(F)(F)F)CC2)n1 [SB-236560] here?
Its value is 14%.

With O=C(Nc1cccc(-c2nn3ncccc3c2-c2ccnc(Nc3cccc(C(F)(F)F)c3)n2)c1)c1c(F)cccc1F [GSK299495] as the compound, how does the “%Inh” value read?
The value was 22%.

How did the “%Inh” value turn out when CSc1ccc(-c2cc3ncnc(SCC(=O)O)c3s2)cc1 was run?
Its value is 0%.

For Cn1ccc2ncnc(Oc3ccc(NC(=O)Nc4ccncc4)c(Cl)c3)c21, which “%Inh” value is on record?
Its value is 3%.

O=c1cc(N2CCOCC2)nc2n(Cc3cccc4ccccc34)ccn12 [GSK2333389] was tested. Which “%Inh” value did it give?
Its value is 24%.

CCc1nc(-c2cccc(C)c2)c(-c2ccnc(NCc3ccccc3)c2)s1 was tested. Which “%Inh” value did it give?
The value was 0%.

With CC(C)(C)n1cnc2c(N)ncnc21 [SKF-97359] as the compound, how does the “%Inh” value read?
Its value is 21%.

COc1ccc(CNC(=O)NC2CCN(c3ccnc(Nc4ccc(OC)cc4)n3)C2)cc1 (centres unmarked) [GSK1379727] was tested. Which “%Inh” value did it give?
The value was 37%.

With Fc1ccc(-c2ncn(CCCN3CCOCC3)c2-c2ccccn2)cc1 [SB-211742] as the compound, how does the “%Inh” value read?
The value was 0%.

O=c1cc(N2CCOCC2)nc2n(Cc3cccc(F)c3)ccn12 [GSK2297430] was tested. Which “%Inh” value did it give?
Its value is 13%.

COc1cc(Nc2nccc(N3CCC(NC(=O)c4cccc(NC(C)=O)c4)C3)n2)cc(OC)c1OC (centres unmarked) [GSK1379754] was tested. Which “%Inh” value did it give?
Its value is 68%.

Cc1cccc(Cn2ccn3c(=O)cc(N4CCOCC4)nc23)c1 [GSK2297542] was tested. Which “%Inh” value did it give?
The value was 0%.

Which “%Inh” value does the source give for O=C(NOCC1CC1)c1ccc(F)c(F)c1Nc1ccc(I)cc1Cl here?
Its value is 0%.

C[C@@H](Oc1cc(-n2cnc3ccc(NC(=O)NC(C)(C)C)cc32)sc1C(N)=O)c1ccccc1Cl [GSK346294] was tested. Which “%Inh” value did it give?
The value was 8%.

For Cc1nnc(-c2ccc(C)c(-c3ccc(C(=O)Nc4ccc(NS(C)(=O)=O)cc4)cc3)c2)o1 [GW702865], which “%Inh” value is on record?
The value was 20%.

N#Cc1ccc(-c2cc(-c3c[nH]nc3-c3ccccn3)ccn2)cc1 [GW693028] was tested. Which “%Inh” value did it give?
The value was 1%.

O=C(Nc1n[nH]c2cc(-c3cccc(F)c3)ccc12)C1CC1 [SB-735464] was tested. Which “%Inh” value did it give?
The value was 1%.

Which “%Inh” value does the source give for Cn1cc(-c2ccc3c(c2)CCN3C(=O)Cc2ccccc2Cl)c2c(N)ncnc21 [GSK2608885] here?
The value was 33%.

For CC(C)Oc1ccc2c(-c3ccnc(Nc4ccc(N5CCN(C)CC5)cc4)n3)cnn2n1 [GW696155], which “%Inh” value is on record?
Its value is 98%.

For O=C(NCCCN1CCOCC1)c1cccc(Nc2nccc(Nc3ccc(Oc4ccccc4)cc3)n2)c1 [GW663929], which “%Inh” value is on record?
Its value is 30%.

With COc1cc2c(cc1OC[C@@H](O)CO)ncc1c3ccc(C#N)cc3[nH]c21 as the compound, how does the “%Inh” value read?
The value was 0%.

Which “%Inh” value does the source give for CN(C1=C(c2ccccc2)C(=O)NC1=O)c1ccccc1 [SB-334860] here?
The value was 0%.

How did the “%Inh” value turn out when Fc1ccc(-c2nn3c(OCC(F)(F)F)cccc3c2-c2ccncc2)cc1 [GW514784] was run?
The value was 10%.

For O=C1NC(=O)C(N2CCc3ccccc32)=C1c1cccc(Cl)c1 [SB-408010], which “%Inh” value is on record?
The value was 4%.

How did the “%Inh” value turn out when Cl.Nc1ncnc2occ(-c3ccc(NC(=O)Nc4cc(C(F)(F)F)ccc4F)cc3)c12 [SB-707548] was run?
Its value is 0%.

For NS(=O)(=O)CCc1cccc(Nc2nccc(-c3c(-c4cccc(NC(=O)c5c(F)cccc5F)c4)nn4ccccc34)n2)c1 [GSK336735], which “%Inh” value is on record?
Its value is 98.7%.

With Cc1nnc(-c2ccc3ncc(-c4ccc(S(C)=O)cc4)n3c2)o1 (centres unmarked) as the compound, how does the “%Inh” value read?
Its value is 5%.

How did the “%Inh” value turn out when COc1ccc(Nc2nccc(N3CCC(NC(=O)Nc4cccc(C(C)=O)c4)C3)n2)cc1 (centres unmarked) [GSK1379731] was run?
The value was 35%.

How did the “%Inh” value turn out when NCC(NC(=O)c1cc(-c2cn[nH]c2)c(-c2ccnc3[nH]ccc23)s1)c1ccccc1.O=C(O)C(F)(F)F.O=C(O)C(F)(F)F (centres unmarked) [GSK1325775] was run?
Its value is 49%.

For N#Cc1c(N2CCOCC2)sc(-c2ccn[nH]2)c1-c1ccc(Cl)cc1, which “%Inh” value is on record?
Its value is 14%.

For c1ccc(-c2n[nH]cc2-c2ccnc3ccccc23)nc1 [GW271431], which “%Inh” value is on record?
The value was 17%.

Nc1nc(-c2ccc3c(N)n[nH]c3c2)cc(N2CCCC2)n1 [GSK2227430] was tested. Which “%Inh” value did it give?
Its value is 0%.

system: TYK2(JH2domain-pseudokinase); details: concentration: 1 μM, replicates: in singlicate; n = 1

COC(=O)Nc1nc2cc(Oc3ccc(NC(=O)Nc4cc(F)ccc4F)cc3)ccc2[nH]1.Cl [GW701424] was tested. Which “%Inh” value did it give?
Its value is 46%.

O=c1cc(N2CCOCC2)nc2n(Cc3cccc(Cl)c3Cl)c(C3CC3)nn12 [GSK2358994] was tested. Which “%Inh” value did it give?
The value was 0%.

For Nc1nccc(-c2c(-c3ccc(F)cc3)ncn2C2CCN(CC(F)(F)F)CC2)n1 [SB-236560], which “%Inh” value is on record?
The value was 82%.

How did the “%Inh” value turn out when O=C(Nc1cccc(-c2nn3ncccc3c2-c2ccnc(Nc3cccc(C(F)(F)F)c3)n2)c1)c1c(F)cccc1F [GSK299495] was run?
The value was 39%.

Which “%Inh” value does the source give for CSc1ccc(-c2cc3ncnc(SCC(=O)O)c3s2)cc1 here?
The value was 0%.

Cn1ccc2ncnc(Oc3ccc(NC(=O)Nc4ccncc4)c(Cl)c3)c21 was tested. Which “%Inh” value did it give?
Its value is 5%.

For O=c1cc(N2CCOCC2)nc2n(Cc3cccc4ccccc34)ccn12 [GSK2333389], which “%Inh” value is on record?
The value was 10%.

How did the “%Inh” value turn out when CCc1nc(-c2cccc(C)c2)c(-c2ccnc(NCc3ccccc3)c2)s1 was run?
The value was 0%.

How did the “%Inh” value turn out when CC(C)(C)n1cnc2c(N)ncnc21 [SKF-97359] was run?
The value was 1%.

How did the “%Inh” value turn out when COc1ccc(CNC(=O)NC2CCN(c3ccnc(Nc4ccc(OC)cc4)n3)C2)cc1 (centres unmarked) [GSK1379727] was run?
Its value is 46%.

For Fc1ccc(-c2ncn(CCCN3CCOCC3)c2-c2ccccn2)cc1 [SB-211742], which “%Inh” value is on record?
Its value is 0%.

How did the “%Inh” value turn out when O=c1cc(N2CCOCC2)nc2n(Cc3cccc(F)c3)ccn12 [GSK2297430] was run?
The value was 2%.

With COc1cc(Nc2nccc(N3CCC(NC(=O)c4cccc(NC(C)=O)c4)C3)n2)cc(OC)c1OC (centres unmarked) [GSK1379754] as the compound, how does the “%Inh” value read?
The value was 19%.

For Cc1cccc(Cn2ccn3c(=O)cc(N4CCOCC4)nc23)c1 [GSK2297542], which “%Inh” value is on record?
The value was 26%.

O=C(NOCC1CC1)c1ccc(F)c(F)c1Nc1ccc(I)cc1Cl was tested. Which “%Inh” value did it give?
The value was 0%.

For C[C@@H](Oc1cc(-n2cnc3ccc(NC(=O)NC(C)(C)C)cc32)sc1C(N)=O)c1ccccc1Cl [GSK346294], which “%Inh” value is on record?
The value was 0%.

For Cc1nnc(-c2ccc(C)c(-c3ccc(C(=O)Nc4ccc(NS(C)(=O)=O)cc4)cc3)c2)o1 [GW702865], which “%Inh” value is on record?
Its value is 11%.

With N#Cc1ccc(-c2cc(-c3c[nH]nc3-c3ccccn3)ccn2)cc1 [GW693028] as the compound, how does the “%Inh” value read?
The value was 28%.

Which “%Inh” value does the source give for O=C(Nc1n[nH]c2cc(-c3cccc(F)c3)ccc12)C1CC1 [SB-735464] here?
The value was 10%.

Cn1cc(-c2ccc3c(c2)CCN3C(=O)Cc2ccccc2Cl)c2c(N)ncnc21 [GSK2608885] was tested. Which “%Inh” value did it give?
The value was 0%.

Which “%Inh” value does the source give for CC(C)Oc1ccc2c(-c3ccnc(Nc4ccc(N5CCN(C)CC5)cc4)n3)cnn2n1 [GW696155] here?
Its value is 99.4%.

Which “%Inh” value does the source give for O=C(NCCCN1CCOCC1)c1cccc(Nc2nccc(Nc3ccc(Oc4ccccc4)cc3)n2)c1 [GW663929] here?
The value was 44%.

For COc1cc2c(cc1OC[C@@H](O)CO)ncc1c3ccc(C#N)cc3[nH]c21, which “%Inh” value is on record?
The value was 22%.

Which “%Inh” value does the source give for CN(C1=C(c2ccccc2)C(=O)NC1=O)c1ccccc1 [SB-334860] here?
Its value is 0%.

Which “%Inh” value does the source give for Fc1ccc(-c2nn3c(OCC(F)(F)F)cccc3c2-c2ccncc2)cc1 [GW514784] here?
Its value is 36%.

O=C1NC(=O)C(N2CCc3ccccc32)=C1c1cccc(Cl)c1 [SB-408010] was tested. Which “%Inh” value did it give?
Its value is 0%.

How did the “%Inh” value turn out when Cl.Nc1ncnc2occ(-c3ccc(NC(=O)Nc4cc(C(F)(F)F)ccc4F)cc3)c12 [SB-707548] was run?
Its value is 12%.

For NS(=O)(=O)CCc1cccc(Nc2nccc(-c3c(-c4cccc(NC(=O)c5c(F)cccc5F)c4)nn4ccccc34)n2)c1 [GSK336735], which “%Inh” value is on record?
Its value is 18%.

For Cc1nnc(-c2ccc3ncc(-c4ccc(S(C)=O)cc4)n3c2)o1 (centres unmarked), which “%Inh” value is on record?
Its value is 2%.

How did the “%Inh” value turn out when COc1ccc(Nc2nccc(N3CCC(NC(=O)Nc4cccc(C(C)=O)c4)C3)n2)cc1 (centres unmarked) [GSK1379731] was run?
Its value is 16%.

How did the “%Inh” value turn out when NCC(NC(=O)c1cc(-c2cn[nH]c2)c(-c2ccnc3[nH]ccc23)s1)c1ccccc1.O=C(O)C(F)(F)F.O=C(O)C(F)(F)F (centres unmarked) [GSK1325775] was run?
Its value is 31%.

How did the “%Inh” value turn out when N#Cc1c(N2CCOCC2)sc(-c2ccn[nH]2)c1-c1ccc(Cl)cc1 was run?
The value was 20%.

With c1ccc(-c2n[nH]cc2-c2ccnc3ccccc23)nc1 [GW271431] as the compound, how does the “%Inh” value read?
Its value is 10%.

For Nc1nc(-c2ccc3c(N)n[nH]c3c2)cc(N2CCCC2)n1 [GSK2227430], which “%Inh” value is on record?
The value was 46%.
